Calls of active or inactive are those of the source.

The subject of assay [1] is Plasmodium falciparum Sir2 (PF13_0152, Sir2A). Briefly: pfSir2 binders on small-molecule microarrays, primary screen, biochemical, small-molecule microarray, 635 nm fluorescence (AID 1098).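 Further: score merges spot fluorescence intensity with its signal-to-noise ratio.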 The note with it: small-molecule microarray binding, fluorescence 635 nm; higher = more signal.
The nature of assay [2]: small-molecule microarray binders of probe aDKK1, primary screen, biochemical, biotinylated probe, 635/667 nm fluorescence (AID 1099).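 Further: score merges 667nm spot fluorescence with signal to noise across triplicate slides; reference of the scale not given here.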 To be noted: higher = more signal.
Assay [3] in a line: small-molecule microarray binders of probe aCHRDL2, primary screen, biochemical, biotinylated probe, 635/667 nm fluorescence (AID 1100). The note with it: higher = more signal.
The nature of assay [4]: splicing luciferase reporter signal modulators, primary screen, spliceosome inhibition project, cell-based, HEK293, splice +/- reporter (AID 1101).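 Further: HEK293 cells carrying a splicing-competent luciferase reporter gene; test concentration not given here.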 The note with it: luminescence, 24 h, higher = more signal, called active from +8 up or from −8 down.
Assay [5] deals with Fibroblast growth factor 10 (Homo sapiens) (UniProt O15520). Nature of the assay: FGF10 binders on small-molecule microarrays, primary screen, biochemical, small-molecule microarray, 635 nm fluorescence (AID 1102). The note with it: FGF10 binding, fluorescence 635 nm, higher = more signal.
Assay [6] relates to glycogen synthase kinase-3 (GSK3A per assay name; protocol says GSK3B). Nature of the assay: GSK3 binders on small-molecule microarrays, primary screen, biochemical, small-molecule microarray, 635 nm fluorescence, GSK3A (AID 1103). Further: the record names both GSK3A and GSK3B. To be noted: small-molecule microarray binding, fluorescence 635 nm; higher = more signal.
The target in assay [7] is Epidermal growth factor receptor (Homo sapiens) (UniProt P00533). Nature of the assay: EGFR binders on small-molecule microarrays, primary screen, biochemical, small-molecule microarray, 635 nm fluorescence (AID 1104).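 Further: score merges 667 nm emission intensity with spot signal to noise over triplicate slides.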 The note with it: EGFR binding, higher = more signal.
Assay [8] has as its target Follistatin-related protein 3 (Homo sapiens) (UniProt O95633). Briefly: FSTL3 binders on small-molecule microarrays, primary screen, biochemical, small-molecule microarray, 635 nm fluorescence (AID 1105).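 Further: score merges emission near 667 nm and signal to noise per printed spot across three slides.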 The note with it: FSTL3 binding, higher = more signal.
Assay [9] addresses Dickkopf-related protein 1 (Homo sapiens) (UniProt O94907). Briefly: DKK1 binders on small-molecule microarrays, primary screen, biochemical, small-molecule microarray, 635 nm fluorescence scan (AID 1106).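 Further: score merges emission near 667 nm with signal to noise over three replicate slides.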 The note with it: DKK1 binding, higher = more signal.
Assay [10] deals with Inhibin beta A chain (activin A). Nature of the assay: INHBA (activin A) binders on microarrays, primary screen, biochemical, small-molecule microarray, 635 nm fluorescence scan (AID 1107).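 Further: mouse activin A protein probed at 4.33 µg/mL on printed slides; score merges bound-protein fluorescence near 667 nm with spot signal-to-noise.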 The note with it: small-molecule microarray binding, higher = more signal.

Chain of Fibroblast growth factor 10 (Homo sapiens) (O15520 whole entry, looked up): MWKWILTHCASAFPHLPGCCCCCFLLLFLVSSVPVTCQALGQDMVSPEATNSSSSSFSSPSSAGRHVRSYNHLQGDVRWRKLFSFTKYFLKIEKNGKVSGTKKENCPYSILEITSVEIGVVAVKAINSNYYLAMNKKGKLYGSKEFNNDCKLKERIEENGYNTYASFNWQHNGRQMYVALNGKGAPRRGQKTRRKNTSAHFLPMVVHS
Chain of Dickkopf-related protein 1 (Homo sapiens) (O94907 whole entry, looked up): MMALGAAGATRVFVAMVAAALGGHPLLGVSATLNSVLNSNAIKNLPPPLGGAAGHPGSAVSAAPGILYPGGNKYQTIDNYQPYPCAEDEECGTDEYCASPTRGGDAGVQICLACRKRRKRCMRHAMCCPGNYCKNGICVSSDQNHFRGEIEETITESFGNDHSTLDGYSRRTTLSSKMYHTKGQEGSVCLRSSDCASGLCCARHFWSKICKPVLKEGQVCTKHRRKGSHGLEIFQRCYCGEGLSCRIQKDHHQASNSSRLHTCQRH
Chain of Epidermal growth factor receptor (Homo sapiens) (P00533 whole entry, looked up): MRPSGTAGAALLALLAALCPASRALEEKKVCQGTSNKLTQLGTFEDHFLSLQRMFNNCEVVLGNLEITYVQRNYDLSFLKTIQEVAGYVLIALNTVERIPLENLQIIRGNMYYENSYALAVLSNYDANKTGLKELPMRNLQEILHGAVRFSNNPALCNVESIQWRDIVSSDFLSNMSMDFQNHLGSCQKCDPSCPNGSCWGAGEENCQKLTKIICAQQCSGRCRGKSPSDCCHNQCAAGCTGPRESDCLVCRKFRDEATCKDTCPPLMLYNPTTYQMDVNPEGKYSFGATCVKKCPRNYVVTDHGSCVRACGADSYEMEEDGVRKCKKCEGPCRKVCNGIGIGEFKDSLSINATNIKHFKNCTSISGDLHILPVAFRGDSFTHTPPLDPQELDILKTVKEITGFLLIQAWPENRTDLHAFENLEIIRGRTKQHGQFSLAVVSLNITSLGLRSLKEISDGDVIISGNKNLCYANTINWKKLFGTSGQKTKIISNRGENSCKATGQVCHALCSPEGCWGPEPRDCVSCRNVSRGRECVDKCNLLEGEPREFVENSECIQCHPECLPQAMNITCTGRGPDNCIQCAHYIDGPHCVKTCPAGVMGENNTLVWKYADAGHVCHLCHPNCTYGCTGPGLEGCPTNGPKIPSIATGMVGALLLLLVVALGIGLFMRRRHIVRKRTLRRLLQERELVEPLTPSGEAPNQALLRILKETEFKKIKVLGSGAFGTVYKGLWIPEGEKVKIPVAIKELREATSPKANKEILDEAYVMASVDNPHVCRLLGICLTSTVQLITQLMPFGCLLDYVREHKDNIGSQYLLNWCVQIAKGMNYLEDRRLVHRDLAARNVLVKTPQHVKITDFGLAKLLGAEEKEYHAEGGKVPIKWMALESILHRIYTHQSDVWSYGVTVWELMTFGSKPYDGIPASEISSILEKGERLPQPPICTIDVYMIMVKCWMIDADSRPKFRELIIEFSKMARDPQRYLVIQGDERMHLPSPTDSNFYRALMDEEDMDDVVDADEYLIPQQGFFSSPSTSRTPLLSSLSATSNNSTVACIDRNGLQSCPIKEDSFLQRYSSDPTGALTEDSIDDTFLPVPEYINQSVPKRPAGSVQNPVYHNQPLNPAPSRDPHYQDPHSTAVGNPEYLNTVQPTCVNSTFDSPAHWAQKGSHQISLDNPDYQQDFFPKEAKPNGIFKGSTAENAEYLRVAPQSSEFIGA
Chain of Follistatin-related protein 3 (Homo sapiens) (O95633 whole entry, looked up): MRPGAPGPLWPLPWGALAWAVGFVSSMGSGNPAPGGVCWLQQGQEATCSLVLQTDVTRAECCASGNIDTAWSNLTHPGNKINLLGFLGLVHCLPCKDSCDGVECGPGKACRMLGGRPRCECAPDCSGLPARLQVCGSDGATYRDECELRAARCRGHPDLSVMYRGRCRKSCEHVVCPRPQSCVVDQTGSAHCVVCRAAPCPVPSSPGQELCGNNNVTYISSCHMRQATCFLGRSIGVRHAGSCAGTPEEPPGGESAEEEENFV

`COC(=O)[C@@]1(Cc2ccccc2)[C@H]2c3cc(C(=O)N4CCCC4)n(CC4CC4)c3C[C@H]2CN1C(=O)c1ccccc1`: the composite z-score in assay [1] is 1.23; in assay [2], 1.48; in assay [3] it was 1.16; in [5], 0.596; in [6], 1.29; in assay [7], 0.436. The composite z-score in assay [8] is 1.17; in [9], -0.23; in assay [10] it was 1.16. Also, the z-score in assay [4] was -2.08 (inactive).

As for `[N-]=[N+]=NCc1ccccc1C[C@@]1(C(=O)NCC(O)CO)N=C(c2ccc(OCCCO)cc2)O[C@@H]1c1ccccc1N=[N+]=[N-]` (stereo not given in full), the composite z-score in assay [1] is 0.991; in [2], 1.03; in [3] it was 1.38; in [5] it was 1.01; in [6], 0.364; in assay [7], -0.0087. The values for the composite z-score in [8], in assay [9] and in assay [10] were 0.348, -0.504 and 1.2, respectively. The z-score in assay [4] was 0.561 (inactive).

In the case of `CC(C)(C)OC(=O)CC[C@@]12N=C(c3ccc(OCCCO)cc3)O[C@@H]1c1ccccc1N(CCS(=O)(=O)c1ccccc1)C2=O`, the composite z-score in assay [1] was 0.691; in assay [2], 0.512; in [3], 1.03; in assay [5] it was -0.122; in [6], 0.323; in [7], 0.348. The composite z-score in assay [8] was 1.12; in [9] it was 0.681; in assay [10] it was 1.05. Also, in assay [4], the z-score was -1.14 (inactive).

With `COc1ccc([Si](C)(C)[C@@H]2[C@@H](CC(=O)N3Cc4ccccc4C[C@H]3CO)O[C@]3(C(=O)N(C)c4c(Br)cc(C)cc43)[C@H]2C)cc1`, the composite z-score in [1] was 0.859; in assay [2], -0.0347; in assay [3] it was -0.311; in assay [5], 1.33; in assay [6] it was 0.954; in [7], 0.968. Moreover, the results for the composite z-score in assay [8], in assay [9] and in assay [10] were 1.08, 0.685 and 1.13, respectively. The z-score in assay [4] is -2.12 (inactive).

Take `C=C(COC)/C(=C/C[C@@H](OC(C)=O)c1ccc(CO)o1)c1cnc2ccccc2c1`: the composite z-score in [1] was 0.974; in [2], 0.201; in assay [3], -0.189; in assay [5], 1.46; in [6], 1.32; in [7], 1.57. Besides, the composite z-score was determined as 1.5 in assay [8], 1.13 in assay [9] and 1.74 in assay [10]. For the same compound, the z-score in assay [4] was -0.683 (inactive).

With `COC(=O)[C@@]1(Cc2ccc(F)cc2)[C@H]2c3cc(C(=O)N(C)C)n(CC4CC4)c3C[C@H]2CN1C(=O)c1ccccc1`, the composite z-score was -0.0199 in assay [1]; 2.38 in assay [2]; 1.41 in [3]; 1.4 in [5]; 1.31 in assay [6]; 0.463 in [7]. Further, the figures for the composite z-score in assay [8], in assay [9] and in assay [10] were 1.18, -0.637 and 0.14, respectively. Also, the z-score in assay [4] was -1.59 (inactive).

As to `C#CCN(CC1=CCCCC1)[C@H](c1ccccc1Br)[C@@H](O)Cc1ccccc1`, the composite z-score in assay [1] is 1.53; in [2] it was -0.0907; in [3] it was 0.979; in assay [5], -1.25; in [6], -0.28; in [7], -1.56. Also, the composite z-score is -1.28 in assay [8], -1.07 in assay [9] and 0.685 in [10]. The z-score in assay [4] is -1.37 (inactive).

With `[N-]=[N+]=Nc1ccccc1[C@H]1OC(c2ccc(OCCCO)cc2)=N[C@@]1(Cc1ccccc1)C(=O)O`, the composite z-score in [1] was determined as 1.68; in assay [2] it was 0.292; in assay [3], 0.381; in assay [5] it was 0.875; in assay [6] it was 0.997; in assay [7], 0.0509. The composite z-score in assay [8] was determined as 0.727; in assay [9], 0.293; in [10], 1.12. Moreover, in assay [4], the z-score is -1.23 (inactive).

`O=C1NCC(=O)N2[C@@H]1C[C@@H](C(=O)O)[C@H]2c1cccc(OCCO)c1`: the composite z-score is 2.28 in assay [1]; 3.06 in assay [2]; 1.73 in assay [3]; 1.38 in assay [5]; 1.38 in assay [6]; 1.96 in [7]. The values for the composite z-score in assay [8], in [9] and in assay [10] were 1.66, 2.56 and 1.74, respectively. Also, the z-score in [4] is 0.45 (inactive).

Regarding `CN1C(=O)C2C=CC(C(O)C3CC=CCC3)N(NC(=O)OC(C)(C)C)C2C1=O` (stereo not given), the composite z-score worked out at 0.701 in [1]; 0.0347 in assay [2]; 0.16 in assay [3]; 0.796 in assay [5]; 1.12 in assay [6]; 0.933 in assay [7]. Besides, the results for the composite z-score in assay [8], in assay [9] and in assay [10] were 1.23, 0.347 and 1.03, respectively. Besides, the z-score in assay [4] was 1.61 (inactive).

For `CCCCCN1CC=CC23O[C@@H]4/C=C\CCCOC(=O)C4[C@H]2C(=O)N(CCCO)[C@@H]3C1=O` (stereo not given in full), the composite z-score in [1] was 0.93; in assay [2], -0.175; in assay [3], 0.062; in [5] it was 0.0154; in assay [6] it was 1.06; in assay [7] it was -0.346. Also, the composite z-score in [8] was -0.352; in [9], -0.663; in [10] it was 1.41. Besides, the z-score in assay [4] is 0.308 (inactive).

`COC(=O)c1c(CC[C@@H](CO)NC(=O)N[C@H](Cn2cc(Cc3ccccc3)nn2)C(C)C)oc(C(C)=O)c1C(=O)OC`: the composite z-score in assay [1] was 0.751; in assay [2], -0.195; in assay [3] it was -0.457; in assay [5], 1.16; in [6], 0.544; in assay [7], -0.172. Besides, the composite z-score in [8] is 0.678; in assay [9], 0.857; in assay [10], 0.509. For the same compound, the z-score in [4] is -0.781 (inactive).

`COCCCNC(=O)C1N=C(c2ccc(OCCCO)cc2)N(c2ccccc2)O1` (stereo not given): the composite z-score in assay [1] was 0.87; in [2] it was 0.0045; in assay [3] it was 0.203; in assay [5], 1.3; in assay [6] it was 0.781; in [7], 0.241. Also, the composite z-score in assay [8] is 0.784; in assay [9] it was 0.383; in [10], -0.6. For the same compound, the z-score in assay [4] is -0.27 (inactive).

Turning to `O=C1c2ccccc2[C@](Cc2ccccc2I)(C(=O)NC2CC2)[C@H](c2ccc(CO)cc2)N1Cc1ccccc1`, the composite z-score in assay [1] was 0.701; in assay [2], -0.145; in assay [3], 0.693; in assay [5] it was 0.409; in [6], -0.0685; in assay [7], -0.375. The composite z-score in assay [8] was -0.117; in assay [9], -0.112; in assay [10], 0.0183. In addition, the z-score in assay [4] is -0.0921 (inactive).

On to `COCCOC(=O)N1C(=O)[C@@]2(c3cc(C#CCCO)ccc31)[C@H](C(=O)Nc1nc3ccccc3s1)[C@H]1C(=O)O[C@H](c3ccccc3)[C@H](c3ccccc3)N1[C@@H]2c1ccc(OCCO)cc1`, for which the composite z-score in assay [1] was 1.27; in [2] it was 0.385; in assay [3], -0.284; in assay [5], 1.11; in assay [6], 0.687; in [7], 0.432. The composite z-score in assay [8] is 1.2; in [9] it was 0.31; in assay [10] it was 0.0763. Also, the z-score in [4] is -0.021 (inactive).

These data come from PubChem BioAssay.
